An excerpt weighted towards active compounds, which were near 3.8% of everything screened.
KCNH2 3.1 block – qHTS for Inhibitors of KCHN2 3.1: Mutant qHTS; Potassium voltage-gated channel subfamily H member 2, brain isoform KCNH2 3.1 (human); U2OS KCNH2 3.1, thallium flux FluxOr; stronger effect = lower value; activity change, % (tested at about 1.8 µM); hit rate 0.95% among 340,000; AID 720553, 2013;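 active = maximum activity change below -70%; inconclusive = maximum activity change from -70% to -50%; inactive = maximum activity change above -50%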;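 also: thallium influx rate constant from kinetic fluorescence after stimulation buffer; % is scaled to controls: 0 for no effect and ±100 for the full control effect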
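Channel expression came from 3.1 mutant virus (1.77 x 10^8 /mL) applied to suspended U2OS cells for 4 h. Flux was tracked with FluxOr dye plus Red40 quencher, and kinetic rate constants normalized to controls.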
MBNL1-CUG inh – qHTS Assay for Inhibitors of MBNL1-poly(CUG) RNA binding | Potency, µM (highest dose often 57.5 µM), inactives show top-dose activity change, negative = inhibition, most hits filed as inhibitors | Muscleblind-like protein 1 (Homo sapiens), Q9NR56 | TR-FRET MBNL1-His/biotin-(CUG)12 binding, 665/545 ratio | hit rate 0.036% among 280,000; active = well fitted inhibition curve with a large enough effect in the signal ratio, with a control signal flat, not every such curve was filed as active; inconclusive = small, poorly fitted or top-dose-only effect, or effect the other way, or a change in a side signal; inactive = no such curve, though single readings can be large or run the other way; the % refers to the signal ratio; also: potency is read from the fitted curve at half-maximal effect; % is scaled to controls: 0 for no effect and ±100 for the full control effect
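TR-FRET readout: Ex 340 nm, 665/545 nm emission ratio, normalized to buffer-only (basal) and MBNL1-(CUG)12 controls. Complex of MBNL1-His with Biotin-(CUG)12, compounds 92 nM–58 uM, incubated 60 min at room temperature.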
KCNH2 WT inh – qHTS for Inhibitors of KCHN2 3.1: Wildtype qHTS. activity change, % at 1.84 µM. Voltage-gated inwardly rectifying potassium channel KCNH2 (Homo sapiens), Q12809. hit rate 0.37% among 340,000. AID 720551, 2013. U2OS, BacMam KCNH2, thallium flux FluxOr; stronger effect = lower value;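 active = maximum activity change below -70%; inconclusive = maximum activity change between -70% and -50%; inactive = maximum activity change above -50%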; also: % is scaled to controls: 0 for no effect and ±100 for the full control effect
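U2OS cells were transduced with wild-type KCNH2 virus (2.03 x 10^8 / mL) for 4 h at room temperature, then cultured overnight at 37 C. Thallium flux was read with FluxOr dye. Rate constants were normalized to DMSO controls.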
CBFb RUNX1 block – qHTS Assay for Compounds Blocking the Interaction Between CBF-beta and RUNX1 for the Treatment of Acute Myeloid Leukemia; AlphaScreen CBFb-His/RUNX1-biotin binding, biochemical; Potency, µM (doses to about 59.8 µM), for inactives: top-dose activity, negative = inhibition, most hits filed as inhibitors; AID 1477, 2009; 230,000 tested, under 10 active; Runt-related transcription factor 1 (Homo sapiens) + Core-binding factor subunit beta …; also: % of control where 0% means no effect
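Bead-based AlphaScreen assay; binding partners His-tagged CBF-beta and biotinylated RUNX1 at 30 nM each. Compound exposure 15 min after a 20-min protein preincubation; bead step 90 min; all steps at room temperature.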
VDR inhibitor – Inhibitors of the vitamin D receptor (VDR): qHTS; Potency, µM, for inactives: max response, negative = inhibition, hits mostly inhibitors; hit rate 0.93% among 400,000; Vitamin D3 receptor (Homo sapiens), P11473; VDR-SRC2-3 peptide fluorescence polarization, 2 h; AID 504847, 2011; also: potency is read from the fitted curve at half-maximal effect; % is scaled to controls: 0 for no effect and ±100 for the full control effect
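Fluorescence polarization assay of small-molecule disruption of VDR binding to coregulator peptide SRC2-3. Compounds and controls pin-transferred, then read after 2 h incubation at ambient room temperature.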
PLK1 PBD block – qHTS for Inhibitors of PLK1-PDB (polo-like kinase 1 - polo-box domain): Primary Screen; Potency, µM, for inactives: max response, negative = inhibition, hits mostly inhibitors; hit rate 2.8% among 360,000; Serine/threonine-protein kinase PLK1 (Homo sapiens), P53350; Plk1 PBD binding of FITC phosphopeptide, fluorescence polarization; also: potency is read from the fitted curve at half-maximal effect; series mostly up to about 57 µM; % is scaled to controls: 0 for no effect and ±100 for the full control effect; nearly all actives have a fitted effect of over 65% in size
Target sequence (P53350 whole entry, looked up, the tested form may be a part): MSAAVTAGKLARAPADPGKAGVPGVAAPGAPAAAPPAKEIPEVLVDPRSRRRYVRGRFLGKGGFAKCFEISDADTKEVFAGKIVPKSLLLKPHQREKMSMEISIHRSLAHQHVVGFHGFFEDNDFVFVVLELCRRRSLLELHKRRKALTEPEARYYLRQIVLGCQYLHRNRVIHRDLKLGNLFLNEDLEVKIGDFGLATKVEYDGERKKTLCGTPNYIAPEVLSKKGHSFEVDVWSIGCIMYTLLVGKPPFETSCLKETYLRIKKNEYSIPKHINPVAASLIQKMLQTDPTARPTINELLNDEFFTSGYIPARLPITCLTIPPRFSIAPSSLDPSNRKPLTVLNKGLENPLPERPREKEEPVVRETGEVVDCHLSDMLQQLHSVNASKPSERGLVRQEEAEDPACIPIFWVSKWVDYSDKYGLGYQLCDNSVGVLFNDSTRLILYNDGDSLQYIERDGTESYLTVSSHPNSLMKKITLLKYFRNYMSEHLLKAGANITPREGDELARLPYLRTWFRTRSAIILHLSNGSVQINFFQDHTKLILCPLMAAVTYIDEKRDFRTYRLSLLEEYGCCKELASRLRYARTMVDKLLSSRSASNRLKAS
The depositor's hits bear a star; ? = inconclusive; nt = not tested or not shown; [ ] = another dose, or the depositor's remark. Unless noted, calls follow the shape of the dose curve; as a rule, active = well fitted curve in the direction sought with a large enough effect; inconclusive = small, poorly fitted or top-dose-only effect, or another doubt; inactive = no such curve, though single readings can be large; an effect the other way counts as inactive or inconclusive.

SMILES	KCNH2 3.1 block	MBNL1-CUG inh	KCNH2 WT inh	CBFb RUNX1 block	VDR inhibitor	PLK1 PBD block
CCOc1ccc(C(=O)N2CCN(c3cccc(Cl)c3)CC2)cc1	-14	-10%	nt	0%	1%	-15%
COc1ccc(C(=O)NC2CC2)cc1OC1CCN(Cc2cc(C)cc(C)c2)CC1	nt	-1%	-9	nt	7%	-1%
CCOC(=O)C1=C(CS(=O)(=O)c2cccc(C(F)(F)F)c2)NC(=O)NC1c1cccc(OC)c1 (stereo unspecified)	nt	nt	nt	nt	-14%	nt
CCC1CCCCN1C(=O)CSc1n[nH]c(N)n1 (stereo unspecified)	0	nt	2	nt	-3%	-1%
Cc1ccc(C)c(N2CCN(C(=O)c3cc4c(=O)n(Cc5cccs5)ccc4nc3C)CC2)c1	nt	nt	nt	nt	15%	nt
COc1ccc(CNc2oc(COc3ccccc3)nc2C#N)cc1	-78*	4%	-17	-7%	-1%	-26%
COC(=O)C1=C(C)N(c2ccc(Cl)cc2)/C(=C/c2ccc(O)cc2)C1=O	-14	2%	-3	4%	-2%	-16%
Fc1cccc2sc(Nc3nnc(-c4ccccc4)o3)nc12	-13	27%	-149*	-7%	4%	?
CCOC(=O)C(CC)Sc1nc2c(c(=O)[nH]c(=O)n2C)n1C/C=C(/C)Cl (stereo unspecified)	-4	17%	16	9%	32µM*	2.7µM*
CCCn1c(N)c(C(c2ccc(OC)cc2)N2CCN(c3ccccc3)CC2)c(=O)[nH]c1=O (stereo unspecified)	10	-5%	4	-2%	56µM*	-25%
COCc1cccc(C2=CC(=O)C[C@H](c3ccc(F)cc3)C2)c1	-7	nt	39	nt	?	30µM*
NC(=O)c1c(NC(=O)c2cc(-c3ccc(F)cc3)on2)sc2c1CCCC2	nt	nt	nt	nt	56µM*	nt
COc1ccc(NC(C)=O)cc1NC(=O)CSc1nc2ncccc2[nH]1	5	-2%	-2	16%	-24%	3µM*
CCC(=O)N1CCc2cc(Br)cc(S(=O)(=O)CCC(=O)N3CCN(c4ccccc4F)CC3)c21	nt	nt	nt	nt	4%	nt
NC(=S)N/N=C/c1cccc(Br)c1	1	7%	-11	0%	5%	-16%
COc1ccccc1-c1ccc2ncnc(N(C)Cc3ccco3)c2c1	nt	nt	nt	nt	45µM*	nt
Cc1oc2cc(O)ccc2c(=O)c1-c1nncn1-c1ccccc1	4	-6%	4	-3%	8%	30µM*
CNC(=O)CN1C(=O)COc2ccc(S(=O)(=O)N3CCC(C)CC3)cc21	nt	nt	nt	nt	-8%	nt
C=CCc1ccc(OCC(O)CN2CCN(c3ccccc3OC)CC2)c(OC)c1 (stereo unspecified)	-8	-10%	-5	nt	30%	5%
COc1ccc(NC(=O)c2cc3c(s2)-c2c(C)cccc2OC3)c(OC)c1	nt	nt	nt	nt	8%	nt
S=c1nc2[nH]c3ccccc3c2n[nH]1	-12	nt	-8	nt	?	3.8µM*
NC(=O)COC(=O)c1cccnc1Nc1ccccc1F	-72*	nt	6	21%	5%	2%
FC(F)(F)c1nnc(-c2ccccc2)nc1Sc1ccc(Cl)cc1	6	2%	-3	2%	71µM*	-30%
Cc1nc2ccc(S(=O)(=O)NC(C(=O)N3CCC(C)CC3)C(C)C)cc2s1 (stereo unspecified)	3	5%	-1	0%	-11%	-6%

Source: PubChem (National Center for Advancing Translational Sciences (NCATS))
